# Compound activity deposited in PubChem BioAssay by National Center for Advancing Translational Sciences (NCATS).
# Luciferase inh = blocks purified firefly luciferase enzyme activity | P08659 | purified P. pyralis luciferase, luminescence, biochemical | Potency, µM (series often up to 115 µM), hits mostly inhibitors | hit rate 2.5% among 76,000 | AID 1347043; further: nearly all actives have a fitted effect of over 65% in size
#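 Purified 10nM P. pyralis luciferase with 10uM D-luciferin and 10uM ATP in 50mM Tris acetate pH 7.5, 10mM Mg acetate, 0.01% Tween-20, 0.05% BSA. qHTS titration; luminescence read by CCD imager.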
# hNpr1 antagonist = blocks ANP-stimulated signaling of human Npr1 receptor. P16066. HEK293 hNpr1 GloSensor cGMP, ANP-stimulated luminescence. hit rate 1.6% among 76,000. Potency, µM (series often up to 46.3 µM), for the others: at the top dose activity change, negative = inhibition, hits mostly inhibitors; calls by dose curve; further: nearly all actives have a fitted effect of over 60% in size
# Target sequence (P16066 whole entry, looked up): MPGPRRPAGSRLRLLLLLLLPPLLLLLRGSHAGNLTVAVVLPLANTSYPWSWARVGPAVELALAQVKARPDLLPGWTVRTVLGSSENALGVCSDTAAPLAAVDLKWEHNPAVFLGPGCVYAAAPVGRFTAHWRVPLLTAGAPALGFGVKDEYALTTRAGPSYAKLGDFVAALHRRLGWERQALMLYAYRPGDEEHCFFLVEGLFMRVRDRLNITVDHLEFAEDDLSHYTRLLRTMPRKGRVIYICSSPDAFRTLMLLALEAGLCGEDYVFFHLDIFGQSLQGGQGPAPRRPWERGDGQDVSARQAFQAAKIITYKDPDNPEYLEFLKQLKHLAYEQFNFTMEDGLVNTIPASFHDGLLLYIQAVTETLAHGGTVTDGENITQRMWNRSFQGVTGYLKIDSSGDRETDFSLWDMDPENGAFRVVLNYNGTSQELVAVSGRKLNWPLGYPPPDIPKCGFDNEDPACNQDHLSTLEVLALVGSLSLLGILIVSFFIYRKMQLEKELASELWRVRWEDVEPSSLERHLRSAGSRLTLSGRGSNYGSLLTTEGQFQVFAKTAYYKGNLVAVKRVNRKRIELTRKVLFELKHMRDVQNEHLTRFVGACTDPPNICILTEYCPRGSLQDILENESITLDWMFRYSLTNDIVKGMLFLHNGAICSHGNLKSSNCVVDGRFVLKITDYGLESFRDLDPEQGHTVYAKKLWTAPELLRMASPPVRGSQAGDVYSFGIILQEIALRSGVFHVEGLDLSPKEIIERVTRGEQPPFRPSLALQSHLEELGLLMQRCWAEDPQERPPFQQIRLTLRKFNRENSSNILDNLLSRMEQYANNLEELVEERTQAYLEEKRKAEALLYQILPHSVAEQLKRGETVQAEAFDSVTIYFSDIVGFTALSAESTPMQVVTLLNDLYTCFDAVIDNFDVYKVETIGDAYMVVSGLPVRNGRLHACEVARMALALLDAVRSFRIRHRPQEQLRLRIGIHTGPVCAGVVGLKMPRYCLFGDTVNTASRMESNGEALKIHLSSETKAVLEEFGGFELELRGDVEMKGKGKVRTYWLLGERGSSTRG
#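 HEK293 cells stably expressing human Npr1 and cGMP GloSensor pGS-40F, loaded 2 h with 2% GloSensor reagent, given compound 30 min at room temperature. Luminescence read before and 20 min after 0.1 nM hNppA.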
# GPT2 inhibitor = blocks human glutamate pyruvate transaminase 2; Recombinant GPT2, coupled pyruvate oxidase/HRP Amplex Red fluorescence; hit rate 0.25% among 100,000; Q8TD30; AID 1671188; Potency, µM (doses to about 57.7 µM), without a hit: top-dose activity change, negative = inhibition, actives largely listed as inhibitors; further: nearly all actives have a fitted effect of over 60% in size
#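 Recombinant GPT2 (10ng/uL) with 250uM a-KG and 2mM L-alanine, 30 min at room temperature, in HEPES pH 7.5 buffer. Pyruvate detected by pyruvate oxidase/HRP/Amplex Red fluorescence after 30 min in the dark; AOA (50uM) as positive control.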
# HEK cytotox = HEK 293 cell cytotoxicity | HEK 293 viability, ATP luminescence (CellTiter-Glo), 48-72 h | Potency, µM (series often up to 115 µM), without a hit: at the highest dose activity change, negative = cytotoxicity, actives largely listed as inhibitors | hit rate 6.6% among 94,000 | AID 1345083; further: nearly all actives have a fitted effect of over 60% in size
#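 ATP-coupled CellTiter-Glo luminescence served as viability read-out, recorded 10 min after reagent addition at room temperature. HEK 293 cells, 250 cells/well, had been incubated with pintool-transferred compound for 48 or 72 hr at 37 degree Celsius.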
# 3T3 cytotox = kills NIH 3T3 cells | hit rate 4.3% among 94,000 | AID 1345082 | NIH 3T3 viability, CellTiter-Glo ATP luminescence, 48-72 h | Potency, µM (series often up to 96.7 µM), inactives show top-dose activity change, negative = cytotoxicity, usual class: inhibitors; further: nearly all actives have a fitted effect of over 55% in size
#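 NIH 3T3 cells at 400 cells/well received 23 nL of compound by pintool and were incubated 48 or 72 h at 37 °C. Viability was read as ATP-coupled CellTiter-Glo luminescence.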
# Active calls of the source: *; i = inactive; ? = inconclusive; · = no result shown; [ ] = another dose, or the depositor's remark. This is a sample that favours compounds with a hit; in the whole collection about 10% have one here. Unless noted, the call rests on the fitted dose curve; in most records, active means well fitted curve in the direction sought with a large enough effect; inconclusive means small, poorly fitted or top-dose-only effect, or another doubt; inactive means no such curve, though single readings can be large; an effect the other way counts as inactive or inconclusive. On the % scale 0 is the no-effect control and ±100 the full control effect; potency means the concentration at half of the fitted maximal effect.
SMILES,Luciferase inh,hNpr1 antagonist,GPT2 inhibitor,HEK cytotox,3T3 cytotox
Fc1ccc(-c2noc([C@@H]3Cc4nc[nH]c4CN3Cc3ccccc3)n2)cc1Cl,i,-26%[70.6 µM],i,71µM*,71µM*
CC1(C(=O)NCC2CC2)CCCc2cnc(Nc3ccccc3)nc21 (stereo not drawn),i,-25%[70.6 µM],2%[88.5 µM],?,?
COc1ccc(C(=O)NC2CCCc3c2[nH]c2c(Cl)cccc32)cc1OC (stereo not drawn),i,-26%,i,?,?
CN(C)c1ccc(NC(=O)c2cc(-c3ccccc3C(F)(F)F)nc3c2cnn3C)cc1,·,·,·,25µM*,?
Cn1cc(CN2CCOc3cc([S+](=O)([O-])Nc4cccnc4)ccc3C2)cn1,i,6%[70.6 µM],0%[88.5 µM],3%[172 µM],100µM*
COc1cccc(OCc2cc(C(=O)N3CCCCC3c3cccnc3)n[nH]2)c1 (stereo not drawn),i,4%,i,-23%,?
CCS(=O)(=O)N1CCCC(c2nc(CCOc3ccc(F)cc3)no2)C1 (stereo not drawn),i,-8%,i,?,-25%
O=C(C1CCN(S(=O)(=O)c2cccc(C(F)(F)F)c2)CC1)N1CCC(c2ccccc2)CC1,·,·,-6%,22µM*,?
COc1ccc(-c2cc(C(=O)NC3CCNCC3)c3c(C)nn(-c4ccccc4)c3n2)cc1,·,·,i,25µM*,7.1µM*
COc1ccc(C(=O)Nc2ccc([C@H]3OCC(=O)N(C)[C@@H]3CO)cc2)cc1,71µM*,1%[70.6 µM],-6%[88.5 µM],-16%[172 µM],-19%[138 µM]
CCOC(=O)C1(Cc2cccc(C(F)(F)F)c2)CCN(Cc2cc(C(C)C)n[nH]2)CC1,i,?,?,25µM*,?
O=C(Cc1ccc2c(c1)OCO2)N(Cc1ccncc1)Cc1cccc(OCCc2ccc(F)cc2)c1,i,?,i,40µM*,35µM*
COc1ccccc1-c1cccc(COc2ccc3c(cnn3CC[S+](C)(=O)[O-])c2)c1,?,?,-12%[88.5 µM],?,?
COc1ccccc1-c1cccc(CN2CCCC(C(=O)NC3CCOC3)C2)c1 (stereo not drawn),·,·,i,?,?
COc1ccc(-c2ccc3c(n2)CN(Cc2ccc(F)cc2)C(=O)CO3)cc1,i,?,-1%[88.5 µM],?,?
CCCN1C(=O)[C@@H]2[C@@H](CCN2C(=O)CSCC(=O)O)N(Cc2cccs2)C1=O,i,0%[70.6 µM],i,-3%[172 µM],-15%[138 µM]
O=C(NCc1ccc(C(F)(F)F)cc1)C1CCCN(c2cn[nH]c(=O)c2)C1 (stereo not drawn),i,-1%,i,-15%,-13%
O=C(NC1CC1)c1ccccc1OCC1CCCN(CC2=Cc3ccccc3OC2)C1 (stereo not drawn),i,?,i,40µM*,?
Cc1ccc(-c2ccc3ncn(Cc4ccccn4)c(=O)c3n2)c(C)c1,i,0%[70.6 µM],2%[88.5 µM],-11%[172 µM],25µM*
COCCN1CCCCC(CC(=O)Nc2ccc(OC)cc2)C1=O (stereo not drawn),i,-11%,i,-7%,-3%
O=C(NCC(F)(F)F)c1nc2cccnc2n(C2CC2)c1=O,·,·,-14%[88.5 µM],-2%[172 µM],-18%[138 µM]
CSc1ncc(CN2CCC(n3nccc3NC(=O)Cc3ccccc3)CC2)cn1,i,0%,i,-11%,-25%
Cc1ccccc1C(=O)N1CCC(c2nn(C)c(=O)[nH]2)CC1,i,16%[70.6 µM],3%[88.5 µM],-4%[172 µM],3%[138 µM]
COc1cccc(NC(=O)c2cnc3c(c2)N(C(=O)Cc2ccccc2OC)CCC3)c1,?,-2%[70.6 µM],-20%[88.5 µM],100µM*,-23%[138 µM]
CC1(C)[C@H]2CC[C@@H](CNC(=O)c3ccc4ccccc4n3)[C@@H]1C2,i,0%[70.6 µM],-10%[88.5 µM],?,89µM*
O=C(O)c1cncc(N2CCC3(CC2)CNC(C(=O)O)C3)n1 (stereo not drawn),i,-24%,2%,i,-1%
Cn1nc(C(=O)N2CCCN(Cc3ccncc3)C(c3ccccc3)CC(=O)NCC2)c2ccccc21 (stereo not drawn),i,1%,i,-14%,-12%
COc1ccccc1-c1[nH]nc2ncc(CNc3ccccn3)nc12,i,-8%[70.6 µM],i,?,?
COc1ccc(CNC(=O)C2CCCCN2Cc2ccc(-c3cccs3)cc2)cc1 (stereo not drawn),·,·,-8%,?,?
[N-]=[N+]=N[C@]1(CO)O[C@@H](n2ccc(=O)[nH]c2=O)[C@@H](O)[C@@H]1O,·,·,1%,·,·
